For some of these results: Potency and affinity values are given separately.
How the values were obtained:
Set-up in all cases: scale not given: direction of the effect not stated beside the values
[1] = biological target: Protein translocase subunit SecA (Escherichia coli (strain K12)) (UniProt P10408); assay: Assay to Identify E. coli SecA ATPase Inhibitors; assay type: functional; conditions: 30 µM
[2] = biological target: T1, Ubiquitin-activating enzyme e1, putative (Leishmania donovani (strain BPK282A1)) (UniProt E9BSI1); assay: Leishmania donovani Ubiquitin Activating Enzyme (LdE1); assay type: functional; conditions: 30 µM
T1 sequence (whole entry): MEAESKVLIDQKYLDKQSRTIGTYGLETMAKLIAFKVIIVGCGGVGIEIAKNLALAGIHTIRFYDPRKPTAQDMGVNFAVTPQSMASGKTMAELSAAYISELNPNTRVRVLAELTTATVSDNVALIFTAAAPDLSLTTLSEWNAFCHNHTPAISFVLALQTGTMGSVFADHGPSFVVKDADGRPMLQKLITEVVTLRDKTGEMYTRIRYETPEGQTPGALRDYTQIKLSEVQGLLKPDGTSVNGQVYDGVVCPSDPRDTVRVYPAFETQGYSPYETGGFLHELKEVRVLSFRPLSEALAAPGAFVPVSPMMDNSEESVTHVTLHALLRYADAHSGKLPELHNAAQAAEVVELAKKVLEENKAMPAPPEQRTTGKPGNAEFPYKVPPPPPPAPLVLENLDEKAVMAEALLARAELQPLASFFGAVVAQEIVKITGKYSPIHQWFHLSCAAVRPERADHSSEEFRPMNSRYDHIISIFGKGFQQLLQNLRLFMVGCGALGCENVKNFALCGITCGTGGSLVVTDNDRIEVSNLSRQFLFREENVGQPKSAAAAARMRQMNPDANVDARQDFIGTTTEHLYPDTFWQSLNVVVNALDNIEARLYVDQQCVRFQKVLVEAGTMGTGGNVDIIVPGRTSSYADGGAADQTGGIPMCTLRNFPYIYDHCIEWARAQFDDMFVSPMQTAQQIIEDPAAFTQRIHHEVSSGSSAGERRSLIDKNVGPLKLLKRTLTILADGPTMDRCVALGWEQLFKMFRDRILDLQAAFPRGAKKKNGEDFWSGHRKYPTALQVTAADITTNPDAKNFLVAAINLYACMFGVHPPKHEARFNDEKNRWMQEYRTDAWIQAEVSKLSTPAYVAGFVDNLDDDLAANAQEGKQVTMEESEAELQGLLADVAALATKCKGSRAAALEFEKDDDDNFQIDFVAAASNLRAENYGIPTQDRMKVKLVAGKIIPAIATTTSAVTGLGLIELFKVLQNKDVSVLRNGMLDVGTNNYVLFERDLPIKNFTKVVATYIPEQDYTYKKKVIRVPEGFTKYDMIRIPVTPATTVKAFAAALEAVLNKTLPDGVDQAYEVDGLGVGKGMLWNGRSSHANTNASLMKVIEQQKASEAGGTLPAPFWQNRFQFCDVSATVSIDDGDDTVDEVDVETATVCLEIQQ

[3] = biological target: AMP-activated protein kinase, AMPK (Homo sapiens) (UniProt P54646+O43741+P54619+Q9UGJ0+Q9Y478+Q13131+Q9UGI9); assay: AMP-dependent Kinase enzyme assay. An in vitro enzyme assay that detects ADP turnover that is directly proportional to AMPK activity. This uses naive AMPK that is activated during the assay with MK-8722; assay type: functional; conditions: 30 µM
[4] = biological target: Sialic acid-binding Ig-like lectin 9 (Homo sapiens) (UniProt Q9Y336); assay: Hs-Siglec9 ALPHAscreen SOP 20170721; conditions: 10 µM
Chain of Sialic acid-binding Ig-like lectin 9 (Homo sapiens) (Q9Y336 whole entry): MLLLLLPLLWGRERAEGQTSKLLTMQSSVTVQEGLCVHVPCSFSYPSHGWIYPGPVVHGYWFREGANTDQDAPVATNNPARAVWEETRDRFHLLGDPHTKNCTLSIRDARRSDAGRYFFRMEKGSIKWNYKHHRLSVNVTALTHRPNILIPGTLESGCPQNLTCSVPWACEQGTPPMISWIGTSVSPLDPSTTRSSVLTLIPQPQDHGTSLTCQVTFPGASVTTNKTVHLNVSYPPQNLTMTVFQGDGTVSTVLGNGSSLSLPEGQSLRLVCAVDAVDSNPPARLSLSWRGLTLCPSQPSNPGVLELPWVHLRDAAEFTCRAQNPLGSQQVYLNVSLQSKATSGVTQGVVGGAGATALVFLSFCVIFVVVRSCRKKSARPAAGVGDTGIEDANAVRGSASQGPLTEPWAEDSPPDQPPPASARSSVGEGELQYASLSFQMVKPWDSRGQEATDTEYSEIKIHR

[5] = tested on: Trypanosoma cruzi; assay: Trypanosoma cruzi phosphomannomutase and mannose-1-phosphate guanylyltransferase assay; assay type: functional; conditions: 10 µM
[6] = biological target: T2, Arginase-2, mitochondrial (Homo sapiens) (UniProt P78540); assay: in vitro enzyme assay to detect the production of urea directly proportional to the activity of Arginase II; assay type: functional; conditions: 33.3 µM; also: in the data most compounds retested in dose-response had high values
T2 sequence (whole entry): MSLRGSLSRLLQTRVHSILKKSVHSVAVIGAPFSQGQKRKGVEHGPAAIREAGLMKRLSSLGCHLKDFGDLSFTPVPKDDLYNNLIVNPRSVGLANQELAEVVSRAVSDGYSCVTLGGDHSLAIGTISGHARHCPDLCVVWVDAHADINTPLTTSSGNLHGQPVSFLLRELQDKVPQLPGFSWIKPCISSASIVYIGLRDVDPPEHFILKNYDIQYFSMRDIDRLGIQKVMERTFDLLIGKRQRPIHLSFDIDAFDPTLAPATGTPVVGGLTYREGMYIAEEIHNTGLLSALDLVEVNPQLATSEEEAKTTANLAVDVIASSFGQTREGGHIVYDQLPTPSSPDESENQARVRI

[7] = biological target: T3, Proteasome subunit beta (Trypanosoma cruzi) (UniProt O96673); assay: Trypanosoma cruzi proteasome chymotrypsin-like activity (TcProtChymo) assay.; also: in the data most compounds retested in dose-response had high values; assay type: functional; conditions: 9.37 µM
T3 sequence (whole entry): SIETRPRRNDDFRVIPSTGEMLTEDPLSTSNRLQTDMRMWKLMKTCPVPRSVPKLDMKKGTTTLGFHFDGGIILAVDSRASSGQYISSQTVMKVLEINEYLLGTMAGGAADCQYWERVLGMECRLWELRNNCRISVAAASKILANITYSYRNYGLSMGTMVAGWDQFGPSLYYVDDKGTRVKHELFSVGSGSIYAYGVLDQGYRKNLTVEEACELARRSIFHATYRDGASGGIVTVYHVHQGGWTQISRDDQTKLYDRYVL

[8] = species on record: Homo sapiens; assay: To identify inhibition of the IFN signalling (Jak-Stat) pathway via expression of an eGFP reporter gene under the control of an IFN-stimulated response element (ISRE) containing MxA promoter.; assay type: functional; conditions: 30 µM
[9] = biological target: T4, Tyrosyl-tRNA synthetase, putative (Trypanosoma cruzi (strain CL Brener)) (UniProt Q4DSP6); assay: Trypanosoma cruzi tyrosyl tRNA synthetase (TcYRS) _High Tyrosine SOP; assay type: functional; conditions: 30 µM; also: in the data most compounds retested in dose-response had high values
T4 sequence (whole entry): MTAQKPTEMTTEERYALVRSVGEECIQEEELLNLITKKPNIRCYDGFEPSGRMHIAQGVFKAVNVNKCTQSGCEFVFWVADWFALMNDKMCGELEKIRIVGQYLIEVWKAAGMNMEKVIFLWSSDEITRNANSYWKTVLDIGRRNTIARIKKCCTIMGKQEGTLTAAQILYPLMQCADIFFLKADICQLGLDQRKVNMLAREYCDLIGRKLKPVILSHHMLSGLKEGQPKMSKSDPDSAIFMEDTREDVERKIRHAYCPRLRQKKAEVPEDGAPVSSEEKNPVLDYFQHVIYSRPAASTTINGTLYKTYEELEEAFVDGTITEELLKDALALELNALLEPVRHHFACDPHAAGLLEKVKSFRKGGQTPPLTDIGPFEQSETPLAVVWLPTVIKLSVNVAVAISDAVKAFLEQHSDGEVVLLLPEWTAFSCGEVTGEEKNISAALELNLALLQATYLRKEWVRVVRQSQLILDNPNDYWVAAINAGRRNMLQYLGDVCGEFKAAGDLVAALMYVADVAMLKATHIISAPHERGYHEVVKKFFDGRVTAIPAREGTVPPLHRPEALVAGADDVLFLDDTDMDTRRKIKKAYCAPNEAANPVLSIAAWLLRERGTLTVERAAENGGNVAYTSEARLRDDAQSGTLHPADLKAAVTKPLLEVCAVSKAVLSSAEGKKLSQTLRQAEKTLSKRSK

[10] = biological target: T4, Tyrosyl-tRNA synthetase, putative (Trypanosoma cruzi (strain CL Brener)); assay: Trypanosoma cruzi tyrosyl tRNA synthetase (TcYRS) SOP; assay type: functional; conditions: 30 µM
[11] = biological target: Chromo domain-containing protein 1 (Saccharomyces cerevisiae (strain ATCC 204508 / S288c) (Baker's yeast)) (UniProt P32657); assay: ScCHD-1 Enzyme Inhibition Assay; assay type: functional; conditions: 30 µM; also: in the data most compounds retested in dose-response had high values
Chain of Chromo domain-containing protein 1 (Saccharomyces cerevisiae (strain ATCC 204508 / S288c) (Baker's yeast)) (P32657 whole entry, the tested form may be a part): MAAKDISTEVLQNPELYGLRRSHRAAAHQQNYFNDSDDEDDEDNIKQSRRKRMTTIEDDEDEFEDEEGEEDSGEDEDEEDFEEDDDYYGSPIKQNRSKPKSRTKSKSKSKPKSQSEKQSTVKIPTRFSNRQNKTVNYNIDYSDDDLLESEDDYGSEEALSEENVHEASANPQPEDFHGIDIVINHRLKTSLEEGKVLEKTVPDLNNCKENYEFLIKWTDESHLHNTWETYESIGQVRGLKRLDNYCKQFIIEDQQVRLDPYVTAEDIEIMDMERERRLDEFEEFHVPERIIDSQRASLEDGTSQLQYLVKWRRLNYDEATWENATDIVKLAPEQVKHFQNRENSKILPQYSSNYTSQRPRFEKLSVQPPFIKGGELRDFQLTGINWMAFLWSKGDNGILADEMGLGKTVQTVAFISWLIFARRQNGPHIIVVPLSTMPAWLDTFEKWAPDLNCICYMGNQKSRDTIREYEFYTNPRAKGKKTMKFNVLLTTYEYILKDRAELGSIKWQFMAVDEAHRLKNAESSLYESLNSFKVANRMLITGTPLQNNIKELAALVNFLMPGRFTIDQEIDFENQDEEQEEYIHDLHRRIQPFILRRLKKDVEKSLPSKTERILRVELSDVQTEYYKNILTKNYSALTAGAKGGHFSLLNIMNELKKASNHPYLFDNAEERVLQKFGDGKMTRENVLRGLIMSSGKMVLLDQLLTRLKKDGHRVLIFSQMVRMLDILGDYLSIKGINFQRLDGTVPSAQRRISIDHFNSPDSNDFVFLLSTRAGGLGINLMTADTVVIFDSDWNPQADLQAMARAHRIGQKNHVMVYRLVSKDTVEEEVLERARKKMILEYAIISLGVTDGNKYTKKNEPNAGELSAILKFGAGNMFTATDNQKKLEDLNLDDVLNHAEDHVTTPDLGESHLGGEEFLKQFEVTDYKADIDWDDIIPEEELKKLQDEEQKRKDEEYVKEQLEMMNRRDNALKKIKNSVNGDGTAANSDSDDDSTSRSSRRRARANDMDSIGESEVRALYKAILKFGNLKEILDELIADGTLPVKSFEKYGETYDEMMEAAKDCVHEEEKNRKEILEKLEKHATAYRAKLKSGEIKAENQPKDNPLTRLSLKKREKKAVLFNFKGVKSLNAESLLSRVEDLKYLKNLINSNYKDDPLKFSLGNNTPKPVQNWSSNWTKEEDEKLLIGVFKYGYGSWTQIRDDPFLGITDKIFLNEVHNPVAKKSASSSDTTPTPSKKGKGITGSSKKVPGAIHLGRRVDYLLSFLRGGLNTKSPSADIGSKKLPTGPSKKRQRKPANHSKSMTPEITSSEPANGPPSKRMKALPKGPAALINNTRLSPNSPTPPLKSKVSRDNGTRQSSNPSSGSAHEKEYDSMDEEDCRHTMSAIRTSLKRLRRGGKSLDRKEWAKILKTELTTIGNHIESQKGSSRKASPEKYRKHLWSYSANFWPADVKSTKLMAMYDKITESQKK

Chain of Protein translocase subunit SecA (Escherichia coli (strain K12)) (P10408 whole entry): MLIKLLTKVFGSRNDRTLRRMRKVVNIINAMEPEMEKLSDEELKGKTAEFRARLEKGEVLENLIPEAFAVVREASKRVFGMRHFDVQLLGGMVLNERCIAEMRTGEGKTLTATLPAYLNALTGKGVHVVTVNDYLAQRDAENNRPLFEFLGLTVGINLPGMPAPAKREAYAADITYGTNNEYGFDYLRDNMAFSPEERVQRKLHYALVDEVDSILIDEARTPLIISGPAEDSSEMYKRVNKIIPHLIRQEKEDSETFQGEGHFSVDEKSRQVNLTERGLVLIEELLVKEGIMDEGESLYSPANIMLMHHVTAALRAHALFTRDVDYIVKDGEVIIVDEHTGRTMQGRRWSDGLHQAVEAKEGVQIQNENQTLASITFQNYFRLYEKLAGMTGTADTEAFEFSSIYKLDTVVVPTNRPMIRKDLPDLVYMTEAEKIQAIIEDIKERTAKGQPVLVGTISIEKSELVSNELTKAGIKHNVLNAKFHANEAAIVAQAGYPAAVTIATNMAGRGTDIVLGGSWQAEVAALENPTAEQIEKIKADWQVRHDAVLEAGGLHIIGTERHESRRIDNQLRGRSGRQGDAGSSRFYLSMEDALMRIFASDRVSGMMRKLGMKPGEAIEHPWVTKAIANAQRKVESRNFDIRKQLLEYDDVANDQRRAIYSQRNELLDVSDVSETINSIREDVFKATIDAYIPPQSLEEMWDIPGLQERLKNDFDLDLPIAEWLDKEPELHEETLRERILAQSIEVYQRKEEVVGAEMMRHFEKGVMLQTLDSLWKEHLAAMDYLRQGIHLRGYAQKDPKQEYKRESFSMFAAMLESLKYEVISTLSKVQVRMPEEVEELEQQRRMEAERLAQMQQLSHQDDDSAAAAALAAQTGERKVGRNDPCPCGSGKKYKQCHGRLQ

| Structure (SMILES) | Percent Effect [1] [%] | Percent Effect [2] [%] | Percent Effect [3] [%] | Percent Effect [4] [%] | Percent Effect [5] [%] | Percent Effect [6] [%] | Percent Effect [7] [%] | Percent Effect [8] [%] | Percent Effect [9] [%] | Percent Effect [10] [%] | Percent Effect [11] [%] |
| --- | --- | --- | --- | --- | --- | --- | --- | --- | --- | --- | --- |
| c1cnc2c(c1)cc(C1CCOCC1)n2CCN1CCOCC1 | -3.29 | 14.9 | 13.1 | -5.49 | 0.79 | -1.62 | 12.5 | 4.82 | 3.23 | 11.7 | -12.6 |
| Cc1nc(-c2ccsc2)ccc1C(=O)O | -3.65 | 4.17 | 0.691 | -1 | 0.68 | 2.65 | 21.9 | -3.42 | 5.26 | 10.3 | -3.62 |
| CCc1nc(C)c([C@H]2CN(C)C[C@@H]2C(=O)NCCc2cnccn2)[nH]1 | -4.56 | 8.11 | 3.09 | 6.61 | 1.54 | 2.86 | 6.72 | 3.41 | 10.1 | 17.1 | -3.65 |
| NC(=O)NCC(=O)N1C[C@H]2CC[C@@H]1CN(C1Cc3ccccc3C1)C2 | -3.92 | 10.8 | -25.8 | 17.9 | -0.88 | -3.23 | 14 | 3.96 | 5.38 | 13.6 | -4.63 |
| Cc1cccc(CN2CCc3c(nc(N4CCC(C)CC4)[nH]c3=O)C2)n1 | -4.27 | 4.05 | 14.3 | 2.26 | 4.15 | -0.696 | 5.3 | -12.8 | 8.6 | 14.3 | -8.43 |
| c1ccc(-c2cnc(CNCC3CCCN3c3cccnn3)o2)cc1 (stereo unspecified) | -1.23 | -5.2 | 3.3 | -5.27 | 1.86 | 3.16 | 15.8 | 0.932 | 16.2 | 21.2 | -20.7 |
| O=C(c1ccc(-n2cccn2)nc1)N1CCC(Nc2cccnn2)CC1 | -8.1 | 10.4 | 4.61 | 12.7 | 1.47 | 0.632 | 12.8 | 5.75 | 6.67 | 9.41 | -8.74 |
| CN(Cc1cnccn1)C(=O)c1ccnc(OC2CCC2)c1 | 2.54 | -2.7 | 1.16 | 4.85 | 0.193 | 1.43 | 1.9 | 4.71 | -0.529 | 4.88 | 8.01 |
| Cc1noc(NC(=O)c2ccc(Br)s2)n1 | 1.05 | -5.26 | 14.6 | -3.75 | -5.13 | 3.96 | 9.39 | 40.2 | -3.45 | 1.24 | 15.6 |
| Cc1cc(C)n(CC2CCCN2Cc2c(C)noc2C)n1 (stereo unspecified) | -2.91 | -2.7 | 33.8 | 8.4 | 6.51 | -0.802 | 5.59 | 9.49 | 2.46 | 11.1 | -10.7 |
| CC(O)CN1CCN(C(=O)c2ccc(N(C)C)nn2)CC1 (stereo unspecified) | -4.58 | 10.4 | -1.75 | 11.7 | 3.93 | 4.27 | 1.18 | 17.9 | 3.88 | 12.2 | -9.31 |

— ChEMBL document CHEMBL3988442, “University of Dundee, Small-Polar-MMV Screening Library” (2021)
